TDP1 cell CPT = growth inhibition of DT40 Tdp1-/-;hTDP1 cells with camptothecin (screen for TDP1 inhibitors). chicken DT40 Tdp1-/-;hTDP1 cells + 20 nM CPT, ATP luminescence, 48 h. Potency, µM (titrated, usually from 46.2 µM), for inactives: at the highest dose activity change, negative = growth inhibition, most hits filed as inhibitors. AID 686979. 12% of 420,000 active; further: on the % scale 0 is the no-effect control and ±100 the full control effect; nearly all actives have a fitted effect of over 55% in size
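Cell growth measured by CellTiter-Glo luminescence after a minimum 48 h, 37 C compound exposure with 20 nM CPT in Tdp1-knockout DT40 cells stably expressing hTDP1, seeded 400/well; qHTS titration format.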
TDP1 block = blocks human tyrosyl-DNA phosphodiesterase 1. 0.28% of 350,000 active. AID 485290. Potency, µM (top dose mostly 130 µM), without a hit: at the top dose activity change, negative = inhibition, usual class: inhibitors. recombinant TDP1, AlphaScreen DNA substrate cleavage; further: on the % scale 0 is the no-effect control and ±100 the full control effect; nearly all actives have a fitted effect of over 40% in size
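Compounds were preincubated with Tdp1 (1 nM final) for 15 min at room temperature before substrate (15 nM final) started a 5 min reaction; beads (10 ug/ml final) were then added for 10 min before AlphaScreen detection.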
ClpP mod = qHTS Assay for Activators of ClpP. ATP-dependent Clp protease proteolytic subunit (Bacillus subtilis (strain 168)), P80244. purified B. subtilis ClpP, FRET peptide cleavage, 20 min. Potency, µM (doses to about 57.5 µM), for the others: at the highest dose activity change, negative = active. 1.9% of 340,000 active; active means well fitted falling curve with a large enough effect; inconclusive means small, poorly fitted or top-dose-only effect; inactive means no such curve, though single readings can be large or run the other way; further: the source files actives as falling curves though it sought activators and does not explain the sign; nearly all actives have a fitted effect of over 65% in size
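Purified B. subtilis ClpP, 10 microg/mL final in Tris/HCl pH8 with KCl, BSA, glycerol and Tween-20, cleaved an Abz/nitrotyrosine-quenched decapeptide. Fluorescence (ex 320, em 430) was read at 0 and 20 min at room temperature. Delta was normalized to 5.8 microM ADEP and DMSO/no-enzyme controls.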
TDP1 cell noCPT = qHTS for Inhibitors of human tyrosyl-DNA phosphodiesterase 1 (TDP1): qHTS in cells in absence of CPT; 15% of 420,000 active; Potency, µM (highest dose often 46.2 µM), for the others: at the top dose activity change, negative = growth inhibition, usual class: inhibitors; DT40 Tdp1-/- hTDP1 cells, no CPT, ATP luminescence, 48 h; AID 686978, 2013; further: on the % scale 0 is the no-effect control and ±100 the full control effect; nearly all actives have a fitted effect of over 55% in size
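A cellular qHTS used chicken DT40 cells lacking endogenous Tdp1 but carrying stably transfected human TDP1. Compounds were applied without camptothecin, and cell growth kinetics were judged by ATP-dependent luminescence after ≥48 hr.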
Numbers without * were called inactive; ! = a repeat was not active; [ ] = another dose, or the depositor's remark. Compounds with a hit are over-represented: about 17% of the library has one in this group of screens. Unless noted, the call rests on the fitted dose curve; in most records, active means well fitted curve in the direction sought with a large enough effect; inconclusive means small, poorly fitted or top-dose-only effect, or another doubt; inactive means no such curve, though single readings can be large; an effect the other way counts as inactive or inconclusive. Potency means the concentration at half of the fitted maximal effect.

Results for COc1cccc(C(=O)NCc2nc(-c3cccc(NC(=O)c4ccoc4C)c3)oc2C)c1 ?
TDP1 cell CPT: 11%[9.04 µM]; TDP1 cell noCPT: inconclusive

How did O=[N+]([O-])/N=C1\NCCN1Cc1ccc(Cl)nc1 do in these assays?
TDP1 cell CPT: 8.4µM*!; TDP1 cell noCPT: 6.7µM*

Results for O=C(Oc1ccc(Cl)cc1)N1CCOCC1 ?
TDP1 cell CPT: inconclusive; ClpP mod: 1%; TDP1 cell noCPT: inconclusive

Results for Cc1ccc(C(=O)N[C@@H](C)CN2C3=NC[C@@H](Cc4ccccc4)N3C[C@H]2Cc2ccc(O)cc2)cc1Br ?
TDP1 cell CPT: 6.5µM*; TDP1 block: 5%; ClpP mod: 0%; TDP1 cell noCPT: 7.3µM*

What do the screens show for `C=CCN1C(=O)NC(=O)/C(=C/C=C/c2ccccc2)C1=O`?
TDP1 cell CPT: 16µM*; TDP1 block: -5%; ClpP mod: 0%; TDP1 cell noCPT: 23µM*

Results for Cc1ccc(Cl)cc1N1CCN(C(=O)c2cn(C)c(=O)c3c2c2ccccc2n3C)CC1 ?
TDP1 cell CPT: inconclusive; TDP1 block: 2%; ClpP mod: 28µM*; TDP1 cell noCPT: 18µM*

How did CC(C)CCNC(=O)CNC(=O)[C@@H](C)NC(=O)[C@@H](N)Cc1ccc(O)cc1 do in these assays?
TDP1 block: 9%

Results for CCOc1ccc(-c2nc3cc(NC(=O)COc4cccc(C)c4)ccc3o2)cc1 ?
TDP1 cell CPT: 3.7µM*; TDP1 block: 3%[12.3 µM]; ClpP mod: 4%; TDP1 cell noCPT: 16µM*

Results for O[C@@H]1[C@H](O)[C@H]2[C@@H](O)CCN2C[C@@H]1O ?
TDP1 cell CPT: 11%; TDP1 block: -10%[56.1 µM]; TDP1 cell noCPT: -2%

How did O=C(CCCc1nc(-c2ccc(Cl)cc2)no1)NCC1CCCO1 (configuration not stated) do in these assays?
TDP1 cell CPT: inconclusive; ClpP mod: 1%; TDP1 cell noCPT: 18µM*

What do the screens show for `O=C1C=C2C=C[C@@H]3CC2(O1)[C@H]1CCCCN31`?
TDP1 cell CPT: inconclusive; ClpP mod: 2%; TDP1 cell noCPT: 18µM*

How did CC(C)(C)N1C(=O)NC(=O)/C(=C\c2ccc3c(c2)CCN3CCCCl)C1=O do in these assays?
TDP1 cell CPT: 3%; TDP1 cell noCPT: inconclusive

Results for Clc1ccc(-c2nc3ccc(Cl)cn3c2CN2CCCCC2)cc1 ?
TDP1 cell CPT: inconclusive; ClpP mod: -25%; TDP1 cell noCPT: 16µM*

Results for CNC(=O)Oc1ccc(-c2cn3cc(C)ccc3n2)cc1 ?
TDP1 cell CPT: inconclusive; TDP1 block: 3%; ClpP mod: 13µM*; TDP1 cell noCPT: 12µM*

How did Cc1ccc(CN2c3ccccc3-c3nc(SCC(=O)NCc4ccccc4)ncc3S2(=O)=O)cc1 do in these assays?
TDP1 cell CPT: -18%; TDP1 block: 0%; ClpP mod: inconclusive; TDP1 cell noCPT: -7%

How did Fc1ccc(CCNCc2ccccc2Cl)cc1 do in these assays?
TDP1 cell CPT: -28%; TDP1 block: -2%; ClpP mod: 1%; TDP1 cell noCPT: -24%

Results for CCOc1ccc(C2CC(c3c(O)n(C)c(=O)n(C)c3=O)=NN2)cc1 (configuration not stated) ?
TDP1 cell CPT: 5%; TDP1 block: 11%; TDP1 cell noCPT: inconclusive

How did O=C1C(=O)c2ccccc2-c2ccccc21 do in these assays?
TDP1 cell CPT: 0.52µM*; TDP1 block: 3%; ClpP mod: 2%; TDP1 cell noCPT: 0.58µM*

Results for CCOC(=O)[C@]12Cc3cc(OC)ccc3[C@H]1N(CC(=O)OC)C(=O)c1ccccc12 ?
TDP1 cell CPT: -17%; ClpP mod: -2%; TDP1 cell noCPT: -29%

High-throughput results as filed in PubChem.
